In PubChem BioAssay (EPA / NIEHS):
Activity calls are given as the source filed them. How the source made its calls: active means hit-call score of the fitted dose curve at least 0.9, where 1 is the maximum; inactive means score below 0.9.

Experiments:
Details in all cases: mRNA level, 48 h; actives raise or lower the signal
[1] = read-out: Signal transducer and activator of transcription 3 (Homo sapiens) (UniProt P40763); test: LTEA_HepaRG_STAT3: Life Technologies and Expression Analysis (LTEA) Assay for Signal transducer and activator of transcription (STAT3) using HepaRG (AID 2283529)
How it was run: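 Differentiated HepaRG cells, serum-free induction medium, dosed 48 h in duplicate, 8 half-log concentrations from 100 uM in 0.5% DMSO. STAT3 mRNA by qRT-PCR, normalised to ACTB, GAPDH, POLR2A; bidirectional fit versus DMSO.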

[2] = read-out: solute carrier (SLCO1B1), SLCO1B1 (gene 10599); test: LTEA_HepaRG_SLCO1B1: Life Technologies and Expression Analysis (LTEA) Assay for solute carrier (SLCO1B1) using HepaRG (AID 2283530)
How it was run: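 HepaRG, serum-free induction medium, 48 h dosing, 8-pt half-log from 100 uM, 0.5% DMSO vehicle, duplicates. Readout: SLCO1B1 mRNA, qRT-PCR, ACTB/GAPDH/POLR2A normalization; up or down fit vs DMSO.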

[3] = read-out: sulfotransferase 2A1 (SULT2A1), SULT2A1 (gene 6822); test: LTEA_HepaRG_SULT2A1: Life Technologies and Expression Analysis (LTEA) Assay for sulfotransferase 2A1 (SULT2A1) using HepaRG (AID 2283531)
How it was run: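 Transcript levels of SULT2A1, quantified by qRT-PCR and normalized to three housekeeping genes, serve as the readout. Human HepaRG cultures receive test chemicals for 48 h at up to 100 uM in half-log steps, with 0.5% DMSO vehicle.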

[4] = read-out: Transforming Growth Factor (TGFA), TGFA (gene 7039); test: LTEA_HepaRG_TGFA: Life Technologies and Expression Analysis (LTEA) Assay for Transforming Growth Factor (TGFA) using HepaRG (AID 2283532)
How it was run: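 Differentiated HepaRG cells exposed 48 hours in serum-free induction medium, 0.5% DMSO vehicle, 8-point half-log series from 100 uM, in duplicate. TGFA mRNA by TaqMan qRT-PCR, normalised to ACTB, GAPDH, POLR2A; bidirectional fit versus DMSO.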

[5] = read-out: Transforming Growth Factor (TGFB1), TGFB1 (gene 7040); test: LTEA_HepaRG_TGFB1: Life Technologies and Expression Analysis (LTEA) Assay for Transforming Growth Factor (TGFB1) Transporter using HepaRG (AID 2283533)
How it was run: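 HepaRG, 48 h post-plating, switched to serum-free induction medium; chemicals 100 uM top, half-log, 8 pts, 0.5% DMSO, dup; 48 h exposure; RNA → Fluidigm TaqMan qRT-PCR; norm ACTB/GAPDH/POLR2A; bidirectional fit vs DMSO.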

TIMP1, TIMP1 (gene 7076) = test: LTEA_HepaRG_TIMP1: Life Technologies and Expression Analysis (LTEA) Assay for TIMP1 using HepaRG (AID 2283534)
How it was run: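 Readout is TIMP1 mRNA level measured by qRT-PCR and normalized to three housekeeping genes. Human HepaRG cells were treated for 48 h in duplicate at eight concentrations up to 100 uM (0.5% DMSO); gain or loss fitted against DMSO.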

[6] = read-out: Tumor necrosis factor receptor 1 (TNFRSF1A), TNFRSF1A (gene 7132); test: LTEA_HepaRG_TNFRSF1A: Life Technologies and Expression Analysis (LTEA) Assay for Tumor necrosis factor receptor 1 (TNFRSF1A) using HepaRG (AID 2283535)
How it was run: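 Read-out is TNFRSF1A transcript level by TaqMan qRT-PCR, normalized to three housekeeping genes, scored as gain or loss of signal versus 0.5% DMSO. Human HepaRG cells received test chemicals for 48 h at up to 100 uM (half-log series).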

[7] = read-out: Thyroid Hormone Responsive (THRSP), THRSP (gene 7069); test: LTEA_HepaRG_THRSP: Life Technologies and Expression Analysis (LTEA) Assay for Thyroid Hormone Responsive (THRSP) using HepaRG (AID 2283536)
How it was run: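 Differentiated HepaRG cells treated 48 h in serum-free induction medium with 8 half-log concentrations up to 100 uM (0.5% DMSO), duplicates. THRSP mRNA by TaqMan qRT-PCR normalised to ACTB, GAPDH, POLR2A; bidirectional fit versus DMSO.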

[8] = read-out: Cellular tumor antigen p53 (Homo sapiens) (UniProt P04637); test: LTEA_HepaRG_TP53: Life Technologies and Expression Analysis (LTEA) Assay for Tumor Protein P53 (TP53) using HepaRG (AID 2283537)
How it was run: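 Differentiated HepaRG cells in serum-free induction medium exposed 48 h in duplicate to 8 half-log concentrations, top 100 uM, 0.5% DMSO. TP53 mRNA by TaqMan qRT-PCR (Fluidigm), normalized to ACTB, GAPDH, POLR2A; fitted bidirectionally versus DMSO.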

[9] = read-out: UDP glucuronosyltransferase (UGT1A1), UGT1A1 (gene 54658); test: LTEA_HepaRG_UGT1A1: Life Technologies and Expression Analysis (LTEA) Assay for UDP glucuronosyltransferase (UGT1A1) using HepaRG (AID 2283538)
How it was run: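 Human liver HepaRG cultures receive test chemical for 48 h, up to 100 uM in 0.5% DMSO, with phenobarbital induction controls. UGT1A1 mRNA is measured by qRT-PCR and normalized to ACTB, GAPDH and POLR2A.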

Measured: AC50

Sequence of Cellular tumor antigen p53 (Homo sapiens) (P04637 whole entry, looked up): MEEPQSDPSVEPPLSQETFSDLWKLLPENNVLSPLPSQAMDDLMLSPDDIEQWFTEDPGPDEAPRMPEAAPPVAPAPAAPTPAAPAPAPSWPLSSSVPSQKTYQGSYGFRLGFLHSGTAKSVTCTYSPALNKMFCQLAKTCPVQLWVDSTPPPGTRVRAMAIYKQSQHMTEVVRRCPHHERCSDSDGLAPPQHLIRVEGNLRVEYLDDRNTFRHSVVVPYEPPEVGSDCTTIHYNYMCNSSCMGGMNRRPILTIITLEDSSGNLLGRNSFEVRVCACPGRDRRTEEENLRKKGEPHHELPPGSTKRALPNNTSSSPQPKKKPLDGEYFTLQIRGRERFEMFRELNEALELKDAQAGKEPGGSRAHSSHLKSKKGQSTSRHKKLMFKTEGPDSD
Sequence of Signal transducer and activator of transcription 3 (Homo sapiens) (P40763 whole entry, looked up): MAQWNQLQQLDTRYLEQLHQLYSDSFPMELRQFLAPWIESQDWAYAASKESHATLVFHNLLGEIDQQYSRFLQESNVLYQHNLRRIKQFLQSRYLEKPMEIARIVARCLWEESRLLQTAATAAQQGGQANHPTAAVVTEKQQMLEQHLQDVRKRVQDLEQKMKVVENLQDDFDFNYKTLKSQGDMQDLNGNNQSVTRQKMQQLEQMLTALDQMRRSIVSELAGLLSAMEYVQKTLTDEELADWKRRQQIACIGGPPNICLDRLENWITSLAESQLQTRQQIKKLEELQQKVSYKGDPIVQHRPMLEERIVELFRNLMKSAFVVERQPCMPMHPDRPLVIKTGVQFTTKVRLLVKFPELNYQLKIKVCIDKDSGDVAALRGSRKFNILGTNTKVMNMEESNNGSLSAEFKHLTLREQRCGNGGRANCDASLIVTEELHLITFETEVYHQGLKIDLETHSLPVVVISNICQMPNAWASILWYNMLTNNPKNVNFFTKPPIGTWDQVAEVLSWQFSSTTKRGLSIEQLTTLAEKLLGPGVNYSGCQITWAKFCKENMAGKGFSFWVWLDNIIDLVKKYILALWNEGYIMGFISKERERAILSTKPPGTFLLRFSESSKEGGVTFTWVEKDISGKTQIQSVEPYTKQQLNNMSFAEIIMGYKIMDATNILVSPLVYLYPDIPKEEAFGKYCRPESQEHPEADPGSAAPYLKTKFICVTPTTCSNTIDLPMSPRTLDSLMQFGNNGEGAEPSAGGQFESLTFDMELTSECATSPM

Cn1cnc([N+](=O)[O-])c1Sc1ncnc2nc[nH]c12
active: [2] 1.62 µM | [5] 12.8 µM | [7] 10.7 µM | [9] 0.754 µM
inactive: [1] | [3] | [4] | TIMP1, TIMP1 (gene 7076) | [6] | [8]

CC(=O)c1ccc2c(c1)[C@H](NC(=O)c1ccc(F)cc1)[C@@H](O)C(C)(C)O2
inactive: [1] | [2] | [3] | [4] | [5] | TIMP1, TIMP1 (gene 7076) | [6] | [7] | [8]
active: [9] 22.6 µM

COCCOc1cc2cc(C(=O)NC3CCN(C(C)C)CC3)n(CC(=O)Nc3ccc(Cl)cn3)c2cn1
inactive: [1] | [3] | [4] | [5] | [6] | [8]
active: [2] 56.5 µM | TIMP1, TIMP1 (gene 7076) 18.2 µM | [7] 51.5 µM | [9] 82.2 µM

COC(=O)CC(=O)OC
inactive: [1] | [2] | [3] | [4] | [5] | [6] | [7] | [8] | [9]

CNS(=O)(=O)c1cc(C(=O)N2CCC(CCN3C4CCC3CC(n3c(C)nc5ccccc53)C4)(c3cccc(F)c3)CC2)c(Cl)cc1F (stereo unspecified)
inactive: [1] | [4] | TIMP1, TIMP1 (gene 7076) | [6] | [7] | [8]
active: [2] 13.1 µM | [3] 9.92 µM | [5] 19.4 µM | [9] 9.92 µM

CC/C(=C\C(=N/O)C(N)=O)C(C)[N+](=O)[O-] (stereo unspecified)
inactive: [1] | [2] | [3] | [4] | [5] | TIMP1, TIMP1 (gene 7076) | [6] | [7] | [8] | [9]

Fc1ccccc1[C@@H](F)COC1CCC(Nc2ncnc3[nH]ncc23)CC1 (stereo partly specified)
active: [1] 8.85 µM | [2] 71.7 µM | [3] 65.7 µM | [4] 50 µM | [9] 68 µM
inactive: [5] | TIMP1, TIMP1 (gene 7076) | [6] | [7] | [8]

C=CCCCCCCCCC(=O)O
inactive: [1] | [2] | [3] | [4] | [5] | TIMP1, TIMP1 (gene 7076) | [6] | [7] | [8] | [9]

CN(C)c1ccc(N=NS(=O)(=O)O)cc1
inactive: [2] | [3] | [4] | [5] | TIMP1, TIMP1 (gene 7076) | [8] | [9]
active: [1] 0.717 µM | [6] 12.3 µM | [7] 11.1 µM

CCc1cc(SCc2sc(-c3ccc(C(F)(F)F)cc3)nc2CN2CCN(c3ccc(OC)cc3)CC2)ccc1OCC(=O)O
inactive: [7]
active: [1] 93.3 µM | [2] 7.63 µM | [3] 5.72 µM | [4] 6.99 µM | [5] 28.9 µM | [6] 5 µM | [8] 7.74 µM | [9] 7.28 µM

O=C(OC[C@H]1O[C@@H](OC(=O)c2cc(O)c(O)c(OC(=O)c3cc(O)c(O)c(O)c3)c2)[C@H](OC(=O)c2cc(O)c(O)c(OC(=O)c3cc(O)c(O)c(O)c3)c2)[C@@H](OC(=O)c2cc(O)c(O)c(OC(=O)c3cc(O)c(O)c(O)c3)c2)[C@@H]1OC(=O)c1cc(O)c(O)c(OC(=O)c2cc(O)c(O)c(O)c2)c1)c1cc(O)c(O)c(OC(=O)c2cc(O)c(O)c(O)c2)c1
active: [2] 9.07 µM | [3] 9.46 µM | [4] 6.41 µM | [5] 2.96 µM | TIMP1, TIMP1 (gene 7076) 15.2 µM | [7] 6.1 µM | [8] 4.95 µM | [9] 4.66 µM
inactive: [1] | [6]

CCn1nc(Cc2ccccc2)cc1C1CCN(C[C@H]2C[C@H](N(C)[C@@H](C(=O)O)C(C)C)C[C@@H]2c2cccc(F)c2)CC1
active: [5] 73.3 µM
inactive: [1] | [2] | [3] | [4] | [6] | [7] | [8] | [9]

CC1(C)C(=O)N(Br)C(=O)N1Br
active: [9] 21.4 µM
inactive: [1] | [2] | [3] | [4] | [5] | TIMP1, TIMP1 (gene 7076) | [6] | [7] | [8]

CCCCC(CC)COC(=O)c1ccc(C(=O)OCC(CC)CCCC)cc1 (stereo unspecified)
inactive: [1] | [2] | [3] | [4] | [5] | TIMP1, TIMP1 (gene 7076) | [6] | [7] | [8] | [9]

Cc1ccc(N)cc1O
inactive: [1] | [2] | [3] | [4] | [5] | TIMP1, TIMP1 (gene 7076) | [6] | [8] | [9]
active: [7] 25.2 µM

CCCC(=O)OCC
inactive: [1] | [2] | [3] | [4] | [5] | [6] | [7] | [8] | [9]

CC(C)=CCCC(C)=CC=O
inactive: [1] | [2] | [3] | [4] | [5] | TIMP1, TIMP1 (gene 7076) | [6] | [7] | [8] | [9]

COc1ccc2sc(C(=O)Nc3nnn[nH]3)c(OC(C)C)c2c1
inactive: [1] | [5] | TIMP1, TIMP1 (gene 7076)
active: [2] 81.7 µM | [3] 78.4 µM | [4] 34 µM | [6] 39 µM | [7] 50 µM | [8] 38.9 µM | [9] 12.9 µM

Cn1c(=O)c2c(ncn2C)n(C)c1=O
inactive: [1] | [2] | [3] | [4] | [5] | TIMP1, TIMP1 (gene 7076) | [6] | [7] | [8] | [9]

O=C1CCC(N2C(=O)c3ccccc3C2=O)C(=O)N1 (stereo unspecified)
inactive: [1] | [2] | [3] | [4] | [5] | TIMP1, TIMP1 (gene 7076) | [6] | [7] | [8] | [9]
